# Rows were chosen to be rich in hits. Some 15% of all compounds tested hit in one or more screens of this group.
# DT40 TDP1 no CPT – qHTS for Inhibitors of human tyrosyl-DNA phosphodiesterase 1 (TDP1): qHTS in cells in absence of CPT; DT40 Tdp1-/- hTDP1 cells, no CPT, ATP luminescence, 48 h; Potency, µM (titrated, usually from 46.2 µM), most hits filed as inhibitors; actives 15% (n = 420,000); note: nearly all actives have a fitted effect of over 55% in size
#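 Camptothecin absent (DMSO only). Human TDP1-complemented DT40 knockout cells, 400 cells/well, 37 °C for minimum 48 hr; ATP measured via CellTiter-Glo, 30 min dark incubation, luminescence.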
# RORgamma inh – qHTS for inhibitors of ROR gamma transcriptional activity. Nuclear receptor ROR-gamma (Mus musculus), P51450. Drosophila S2 Gal4-RORgamma UAS-luciferase reporter, 20 h. Potency, µM (doses to about 53.6 µM), usual class: inhibitors. actives 5.4% (n = 310,000). AID 2551, 2010; note: nearly all actives have a fitted effect of over 60% in size
# Target sequence (P51450 whole entry, looked up, the tested form may be a part): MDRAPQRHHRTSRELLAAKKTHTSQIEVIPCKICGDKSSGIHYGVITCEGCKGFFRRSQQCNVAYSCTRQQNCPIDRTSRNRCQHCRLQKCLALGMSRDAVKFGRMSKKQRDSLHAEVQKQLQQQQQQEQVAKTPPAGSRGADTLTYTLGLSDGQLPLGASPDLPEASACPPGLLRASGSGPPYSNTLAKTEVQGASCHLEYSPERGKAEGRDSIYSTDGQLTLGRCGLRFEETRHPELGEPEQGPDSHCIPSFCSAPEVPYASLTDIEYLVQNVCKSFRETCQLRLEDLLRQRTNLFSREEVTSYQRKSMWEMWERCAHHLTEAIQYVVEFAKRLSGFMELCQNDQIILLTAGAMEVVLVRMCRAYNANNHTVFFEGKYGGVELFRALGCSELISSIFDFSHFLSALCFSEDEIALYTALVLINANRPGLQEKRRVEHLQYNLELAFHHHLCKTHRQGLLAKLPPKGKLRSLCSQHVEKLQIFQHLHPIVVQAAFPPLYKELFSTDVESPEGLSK
#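 Luminescence from a UAS-regulated Photinus luciferase reporter in stably transfected Drosophila Schneider cells is measured; decreased signal marks ROR gamma inhibition. Fusion expression is induced by 700 uM copper sulfate for 20 hr.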
# ELG1 repair inh – qHTS screen for small molecules that inhibit ELG1-dependent DNA repair in human embryonic kidney (HEK293T) cells expressing luciferase-tagged ELG1; HEK293T ELG1-luciferase reporter, luminescence, 16 h; DNA damage induced by 5-fluorouridine; actives 2.3% (n = 330,000); Potency, µM (highest dose often 46.1 µM), most hits filed as inhibitors; note: nearly all actives have a fitted effect of over 55% in size
#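 Quantitative HTS, concentration-response format. 2,000 cells/well co-treated with 5-fluorouridine and compound, 16 hr in 5% CO2 at 37 °C; ONE-Glo luminescence read after 30 min.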
# ALOX12 inh – Primary qHTS assay for inhibitors of human arachidonate 12S-lipoxygenase (ALOX12): Round 2; actives 1.1% (n = 580,000); Potency, µM (titrated, usually from 108 µM), hits mostly inhibitors; Polyunsaturated fatty acid lipoxygenase ALOX12 (Homo sapiens), P18054; purified 12hLO, xylenol orange hydroperoxide absorbance; AID 1671190, 2021
#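 Hydroperoxide product was detected by ferrous iron/xylenol orange as the 573 to 405 nm absorbance ratio. Arachidonic acid at 40 uM (final) was turned over for 30 min at room temperature by 150 nM human 12hLO, pH 7.0 Hepes buffer, after 15 min compound preincubation.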
# DT40 TDP1 CPT – qHTS for Inhibitors of human tyrosyl-DNA phosphodiesterase 1 (TDP1): qHTS in cells in presence of CPT | Potency, µM (doses to about 46.2 µM), hits mostly inhibitors | actives 12% (n = 420,000) | AID 686979, 2013 | chicken DT40 Tdp1-/-;hTDP1 cells + 20 nM CPT, ATP luminescence, 48 h; note: nearly all actives have a fitted effect of over 55% in size
#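 Cell growth measured by CellTiter-Glo luminescence after a minimum 48 h, 37 C compound exposure with 20 nM CPT in Tdp1-knockout DT40 cells stably expressing hTDP1, seeded 400/well; qHTS titration format.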
# VP16 counter – VP16 counterscreen qHTS for inhibitors of ROR gamma transcriptional activity. Potency, µM (doses to about 53.6 µM), hits mostly inhibitors. Drosophila S2 Gal4-VP16 UAS-luciferase, luminescence, 20 h. AID 2546, 2010. actives 3.5% (n = 310,000);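 note: Gal4-VP16 expression switched on by copper sulfate through the metallothionein promoter; nearly all actives have a fitted effect of over 50% in size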
# Numbers stand for hits; 0 = inactive; ? = inconclusive; - = no result given; [ ] = dose if it differs, or a comment. Calls come from the whole dose curve; as a rule, active = well fitted curve in the direction sought with a large enough effect; inconclusive = small, poorly fitted or top-dose-only effect, or another doubt; inactive = no such curve, though single readings can be large; an effect the other way counts as inactive or inconclusive.
SMILES,DT40 TDP1 no CPT,RORgamma inh,ELG1 repair inh,ALOX12 inh,DT40 TDP1 CPT,VP16 counter
OC1(c2cccnc2)CCN(Cc2ccc3c(c2)CN(Cc2cc(F)cc(F)c2)CCO3)CC1,?,-,-,0,0[9.04 µM],-
S=C(NCCSCc1ccc(Cl)cc1)Nc1ccccc1,?,2.5µM,0,45µM,?,11µM
COc1ccc(C(=O)N2CCc3ccc(C(=O)NCc4ccccn4)cc32)cc1,-,-,-,0,-,-
COc1cc(OC)c(OC)cc1/C=N/NC(=S)NCCN1CCOCC1,16µM,4µM,0,0,18µM,7.1µM
COc1ccc(OCc2cccc(C(=O)NN)c2)cc1,0,14.1µM,?,0,?,?
O=C(c1ccc(Cl)cc1)c1cc([N+](=O)[O-])ccc1N1CCOCC1,0.82µM,0,0,0,0.73µM,0
CCOC(=O)C(C(=O)O)C1CCCCC1 (stereo not drawn),-,-,-,0,-,-
COc1ccc(NC(=O)CSc2ccccc2)c([N+](=O)[O-])c1,29µM,0,?,0,0,0
O=C(NCC1CC1)c1cnc(N2CCN(Cc3cccc(F)c3)C2=O)s1,-,-,-,0,-,-
COc1ccc(Cn2c(-c3ccc(OC)cc3)nc3c(c(=O)c4ccccc4n3C)c2=O)cc1,-,0,?,-,-,0
S=c1[nH]nc(COc2ccccc2)n1/N=C/c1c(Cl)cccc1Cl,0,3.5µM,0,0,0,0
Cc1ccc(NC(=O)c2sc3ccccc3c2Cl)nc1,0,?,?,0,0,?
CN(C)Cc1nnc(-c2ccc(Br)o2)o1,-,-,-,0,-,-
COc1ccccc1N1CCN(S(=O)(=O)c2ccc3nc(-c4ccccc4)[nH]c3c2)CC1,21µM,?,?,0,?,0
Cc1cc(=O)n(CC(=O)N2CCCC2)c(-c2ccccc2)n1,-,-,-,0,-,-
CCN(C(=O)C1CCC(CNS(=O)(=O)c2cccc3nsnc23)CC1)c1ccccc1 (stereo not drawn),23.1µM,-,-,0,?,-
O=C(CCS(=O)(=O)c1ccc(Br)s1)Nc1cc(C(F)(F)F)cc(C(F)(F)F)c1,20.6µM,-,-,?,14.6µM,-
COc1ccccc1N1CCN(c2ccc3c(c2)S(=O)(=O)c2cccc(C(=O)NCc4ccc(F)cc4)c2C3=O)CC1,2.59µM,-,-,0,?,-
O=C(CSc1c2c(nc3ccc(Cl)cc13)CCCC2)N1CCN(C(=O)c2ccco2)CC1,21µM,-,-,0,15µM,-
Cc1cccc(NC(=S)NCCSc2ccc(Cl)cc2)c1,0,3.2µM,0,?,0,7.1µM
CCCn1c(C)cnc1C1CCN(C(=O)NC(C)C)C1 (stereo not drawn),-,-,-,0,-,-
CC1CCCN(C(=O)c2coc(COc3cccc(F)c3F)n2)C1 (stereo not drawn),-,-,-,0,-,-
CCCN(CC(=O)Nc1cc(Cl)cc(Cl)c1)CC(=O)Nc1ccc(F)c(F)c1F,23.1µM,?,?,0,?,22.4µM
CC(C)(C)OC(=O)C[C@H]1C/C=C\C[C@@H](CC(=O)NCCO)C(=O)NC[C@H](c2ccccc2)OC1=O,0,-,0,0,0,-
O=C(Nc1nnc([C@H]2C[C@H](O)[C@@H](CO)O2)s1)c1cccc(OC(F)(F)F)c1,0,-,-,0,0,-
SMILES,DT40 TDP1 no CPT,RORgamma inh,ELG1 repair inh,ALOX12 inh,DT40 TDP1 CPT,VP16 counter
Cn1c(=O)c2c(nc(N3CCCCCC3)n2Cc2cccc(Br)c2)n(C)c1=O,-,-,-,0,-,-
C[C@H]1CN([C@@H](C)CO)S(=O)(=O)c2ccc(C#CC3(O)CCCC3)cc2O[C@@H]1CN(C)C(=O)Cc1cccnc1,0,-,-,0,0,-
Oc1ccc(Nc2ncnc3scc(-c4ccccc4)c23)cc1,8.2µM,0,?,0,?,0
CCOCCCNC(=O)c1ccc2c(c1)N=C(CC)c1cc(Br)ccc1S2,0.033µM,0,?,0,0.037µM,0[10 µM]
Cc1ccc(-c2n[nH]c(=S)n2/N=C\c2ccco2)cc1,?,6.3µM,0,?,0,5.6µM
O=C(NC1CCCCC1)c1cc([N+](=O)[O-])[nH]n1,18.4µM,0,0,0,?,?
CCC1=Nc2cc(C(=O)NCCc3ccccc3)ccc2Sc2ccc(Cl)cc21,6.5µM,-,-,?,8.2µM,-
COc1ccc(CC(=O)Nc2c(C(=O)N3CCN(c4ccccc4F)CC3)oc3ccccc23)cc1OC,13µM,-,-,0,10.3µM,-
CCOC(=O)c1sc(-c2ccccc2)cc1NC(=O)Nc1ccc([N+](=O)[O-])cc1,21µM,0,6.5µM,0,?,0
O=C(O)c1ccc(/C=N/Nc2ncc(C(F)(F)F)cc2Cl)cc1,0,10µM,0,0,0,0
CC(C)CC1(C)NC(=O)N(CC(=O)Nc2ccc3c(c2)CCC3)C1=O (stereo not drawn),26µM,?,0,0,?,0
Cc1ccc2oc(C(=O)Nc3ccc(F)cc3)cc(=O)c2c1,-,-,-,0,-,-
CCCCSc1ccc2nc(-c3ccc(C#N)cc3)cn2c1,?,0,?,0,?,0
COc1cc(NC(=O)Cn2cc(C#N)c3ccccc32)cc(OC)c1OC,-,-,-,0,-,-
O=C1CCC(C(=O)N(CC2CCN(Cc3ccccc3F)CC2)CC2CCCO2)=NN1 (stereo not drawn),-,-,-,0,-,-
CCCn1c(CN(C)Cc2ccccc2)nc2c1c(=O)n(C)c(=O)n2C,10.3µM,?,11.6µM,0,9.2µM,?
COc1cc(SC)ccc1C(=O)OCC(=O)NCc1cccs1,-,-,-,0,-,-
CCN(C1CCOCC1)C1CN(C(=O)c2cnn(C)c2)C1,-,-,-,0,-,-
O=C1CO[C@H]2CN(Cc3ncc[nH]3)C[C@H]2N1Cc1ccccc1,-,-,-,0,-,-
CC1(c2ccccc2)N(Cc2ccccc2)C(=O)OC12CCN(c1cccnc1)CC2 (stereo not drawn),-,-,-,0,-,-
CN(C)S(=O)(=O)c1ccc(N2CCOCC2)c(C(=O)N2CCCc3ccccc32)c1,-,-,-,0,-,-
Cc1ccc(NC(=O)Cc2ccc(-n3c(C)nc4cccnc43)cc2)cc1C,18.4µM,-,-,0,11.6µM,-

# Assay outcomes deposited in PubChem BioAssay by National Center for Advancing Translational Sciences (NCATS).
